Assay outcomes from PubChem.
Rows were chosen to be rich in hits. Some 2.4% of all compounds tested hit in one or more screens of this group.
D2 antag – HTS Assay for Allosteric Antagonists of the Human D2 Dopamine Receptor: Primary Screen for Antagonists. HEK293 TREx D2 cells, calcium flux, dopamine EC80. AID 485344, 2010. inhibition, % at 10 µM. D(2) dopamine receptor (Homo sapiens), P14416. actives 2% (n = 340,000); in the data active = inhibition above about 30%; inactive = below that, where a call was filed; note: 0% is about no effect
Target sequence (P14416 whole entry, looked up): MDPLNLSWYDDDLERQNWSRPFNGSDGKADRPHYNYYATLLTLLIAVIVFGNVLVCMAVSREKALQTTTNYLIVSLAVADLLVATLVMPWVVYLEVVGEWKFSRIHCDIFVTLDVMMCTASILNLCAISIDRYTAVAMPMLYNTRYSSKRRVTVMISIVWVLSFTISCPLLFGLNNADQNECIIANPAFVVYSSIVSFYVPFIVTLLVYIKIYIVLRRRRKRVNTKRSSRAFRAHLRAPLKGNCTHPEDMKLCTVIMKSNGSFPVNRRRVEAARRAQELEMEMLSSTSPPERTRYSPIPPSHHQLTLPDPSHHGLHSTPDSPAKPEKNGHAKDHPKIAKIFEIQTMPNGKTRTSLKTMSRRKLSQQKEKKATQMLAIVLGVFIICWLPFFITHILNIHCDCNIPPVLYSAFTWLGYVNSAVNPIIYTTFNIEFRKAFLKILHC
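Compounds are added to dye-loaded, induced HEK293 T-REx cells coupled to calcium release via D2; after a 3 min kinetic read an EC80 dopamine stimulus is given and fluorescence is recorded for 3 more min.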
D2 PAM-1 – Beta-Arrestin HTS for Positive Allosteric Modulators of the Human D2 Dopamine Receptor: Potentiators | actives 0.23% (n = 360,000) | D(2) dopamine receptor (Homo sapiens), P14416 | DiscoveRx D2 beta-arrestin cells, luminescence, 90 min; 100% = 57 uM dopamine signal | potentiation, % (concentration not given with the values); in the data active = potentiation above about 50%; inconclusive = mostly about 30% to 49%
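PathHunter D2 cells, attached overnight at 37 deg C, received compound in DMSO plus dopamine at EC20 (50 nM final) for 90 min at 37 deg C. Beta-arrestin recruitment was read as luminescence after 1 h with detection reagent at ambient temperature.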
D2 ag-1 – Beta-Arrestin HTS for Positive Allosteric Modulators of the Human D2 Dopamine Receptor: Agonists; DiscoveRx PathHunter D2 beta-arrestin, luminescence, 90 min; 100% = 57 uM dopamine signal; activation, % (concentration not given with the values); actives 0.084% (n = 360,000); AID 624465, 2012; in the data active = activation above about 40%; inconclusive = between about 15% and that limit
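Agonist mode: compounds alone added to overnight-plated D2 PathHunter cells for 90 min at 37 C, with 57 uM final dopamine (EC100) defining full response. Beta-arrestin recruitment detected by chemiluminescent reagent, read after 1 h at ambient temperature.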
D2 PAM-2 – HTS Assay for Positive Allosteric Modulators of the Human D2 Dopamine Receptor: Primary Screen for Potentiators. HEK293 T-REx D2, calcium flux, EC20 dopamine potentiation. potentiation, % at 10 µM. actives 0.34% (n = 340,000). AID 485347, 2010;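 active = potentiation over 3 SD above the plate norm, cut at about 30% in these data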; note: 0% is about no effect
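Potentiation of an EC20 dopamine calcium response is measured in a force-coupled, tetracycline-inducible Hek293 Trex D2 line. Compound-only kinetic reads over 180 s flag agonists before dopamine addition.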
D2 ag-2 – HTS Assay for Allosteric Agonists of the Human D2 Dopamine Receptor: Primary Screen for Agonists; actives 0.53% (n = 340,000); activation, % at 2 µM; D(2) dopamine receptor (Homo sapiens), P14416; HEK293 T-REx D2 cells, calcium flux agonist mode;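 active = activation over 3 SD above normal in the single-dose calcium agonist read, cut at about 30% in these data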; note: 0% is about no effect
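Agonism is scored from calcium flux in a force-coupled, inducible HEK293 cell line expressing D2, read kinetically for 180 s after compound addition against dopamine controls.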
D3 arrestin ag – qHTS of D3 Dopamine Receptor Agonist: D3 Dopamine Receptor B-arrestin Agonist Confirmatory Assay. shares compounds with D2 ag-2. Potency, µM (doses to about 76.9 µM), for inactives: at the highest dose activation, most hits filed as activators. DiscoveRx D3 beta-arrestin cells, luminescence, 90 min. actives 4% (n = 2,300);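 note: potency is the fitted concentration of half-maximal effect; 100% = dopamine control response; nearly all actives have a fitted effect of over 70% in size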
D2 ag-3 – qHTS of D3 Dopamine Receptor Agonist: D2 Dopamine Receptor B-arrestin Agonist Counterscreen | shares compounds with D2 ag-2 | DiscoveRx PathHunter D2 beta-arrestin, luminescence, 90 min; response scale: percent relative to full dopamine signal | Potency, µM (highest dose often 76.9 µM), inactives show at the top dose activation, actives largely listed as activators | actives 5.9% (n = 2,300); note: potency is the fitted concentration of half-maximal effect; % of control where 0% means no effect; nearly all actives have a fitted effect of over 70% in size
The depositor's hits bear a star; ? = inconclusive; / = no result shown. Unless noted, calls come from the whole dose curve; as a rule, active = well fitted activation curve with a large enough effect; inconclusive = small, poorly fitted or top-dose-only effect; inactive = flat fitted curve, though single readings scatter.

SMILES	D2 antag	D2 PAM-1	D2 ag-1	D2 PAM-2	D2 ag-2	D3 arrestin ag	D2 ag-3
CCOc1ccc(-n2c(=O)c3c4c(sc3n(Cc3cccc(C)c3)c2=O)CCCC4)cc1	/	/	/	-2	/	/	/
O=C(NCc1ccc2c(c1)OCO2)C1CCCN1C(=O)Nc1ccccc1 (configuration not stated)	66*	-15	-1	-6	0	-11%	-2%
Cc1ccc2[nH]cc(C(=O)CN3CCN(c4ccccn4)CC3)c2c1	34*	-42	2	-28	19	10%	4%
O=C(CN1CCc2ccccc2C1)Nc1ccccc1F	64*	1	?	-17	47*	?	23%
Cc1cc(C)cc(OCC(O)CN2CCN(C(=O)c3ccco3)CC2)c1 (configuration not stated)	35*	-17	10	-27	61*	21%	20%
CCC(C)Nc1nc(-c2cccc(OC)c2O)nc2ccccc12 (configuration not stated)	9	?	2	-7	5	6%	13%
O=C(c1ccccc1OC(F)F)N1CCN(S(=O)(=O)c2ccc3c(c2)OCCCO3)CC1	1	-4	2	5	1	-1%	5%
COC(=O)C(C)Sc1ccc2nnc(CCNS(=O)(=O)c3ccc(C)cc3)n2n1 (configuration not stated)	1	-9	-3	0	-1	/	/
COc1c(C)cc(S(=O)(=O)NCCc2c(C)[nH]c3ccccc23)c(C)c1C	/	/	/	-3	1	/	/
COc1ccc(CC2(CO)CCN(Cc3cc4ccccc4o3)CC2)cc1	/	18	62*	/	/	?	11µM*
Cc1ccc(NC(=O)CN(C)C(=O)CSc2nnc(C)s2)cc1	/	0	0	/	/	/	/
O=C(Nc1cccc(C(=O)N2CCOCC2)c1)c1ccc([N+](=O)[O-])cc1	-1	2	0	-4	39*	?	3%
Cc1ccc(C(=O)OC(C)C(=O)NC(C)CCc2ccccc2)o1 (configuration not stated)	-35	-1	-2	11	0	-6%	-1%
C=CCn1c(SCC(=O)N2c3ccccc3Sc3ccccc32)nnc1-c1ccco1	-9	-4	2	-7	-1	/	/
Cc1cccc(N(Cc2ccccc2)C(=O)C2CCN(C(=O)c3ccccc3C)CC2)c1	-55	-10	1	0	0	-14%	3%
CCC1(C)NC(=O)N(CC(=O)N2CCC(Cc3ccccc3)CC2)C1=O (configuration not stated)	-20	-5	-3	-4	1	/	/
NC(=O)c1ccc(NC(=O)CN2CCN(C(=O)c3ccco3)CC2)cc1	/	-1	12	/	/	?	?
COc1ccc(NS(=O)(=O)c2ccc(C)c(C(=O)N3CCC3)c2)cc1	49*	-1	1	-29	73*	0%	26%
CCC(=O)N1C(Cc2ccccc2)COC1(C)C (configuration not stated)	-3	-4	-3	-18	41*	-8%	-5%
O=C(CN1CCN(c2ccccn2)CC1)Nc1ccc2ccccc2c1	22	-13	3	-15	28	-2%	18%
Cc1cc(C)cc(NC(=O)CSc2nc3nc(C)cc(C)n3n2)c1	-16	3	1	5	0	/	/
CN(C)c1cccc(C(=O)OCC(=O)NC(=O)NCc2ccccc2)c1	/	-3	1	/	/	/	/
COc1ccc2cc(C=O)n(C)c2c1	-1	1	-4	1	0	2%	-5%
CCOC(=O)Cc1ccc(NC(=O)N2CC(CC)Oc3ccccc32)cc1 (configuration not stated)	/	/	/	5	0	/	/
COc1cc(NC(c2ccccc2)c2ccccc2)cc(OC)c1OC	4	2	-6	0	0	/	/
SMILES	D2 antag	D2 PAM-1	D2 ag-1	D2 PAM-2	D2 ag-2	D3 arrestin ag	D2 ag-3
CC(C)[C@@H](COc1ccccc1)N1CCN(Cc2ccccc2)CCC1=O	-19	6	3	1	-2	/	/
Fc1ccc(F)c(CN2CCN(c3ncccn3)CC2)c1	79*	64*	78*	-22	64*	?	3.2µM*
O=c1cc(-c2ccccc2)n2c(SCc3ccc(F)cc3)nnc2[nH]1	/	/	/	-3	0	/	/
CC(=O)Nc1cccc(C(=O)OCc2csc(CC(=O)Nc3ccccc3C)n2)c1	3	0	-1	-3	0	1%	2%
COc1ccc(C2=CC(=O)C[C@H](c3ccc(OC)c(OC)c3)C2)cc1	2	-5	-4	14	0	9%	17%
CCc1nn(C(CC)C(=O)NCc2cccc(OC)c2OC)c(=O)c2cc3occc3n12 (configuration not stated)	3	-8	-9	4	1	/	/
O=[N+]([O-])CC(=Nc1ccc(F)cc1)N/N=C\c1oc(O)c2ccccc12	-5	/	/	6	0	/	/
Cn1c(C(=O)NCCCN2CCN(c3ccccc3F)CC2)cc2c(=O)n(C)c3ccccc3c21	98*	-5	?	-21	73*	11%	?
O=C(c1ccco1)N1CCN(CC(O)COc2ccc3oc4ccccc4c3c2)CC1 (configuration not stated)	40*	9	?	-19	50*	35µM*	50µM*
CCCCC1CC2=C(C(=O)OC(C)(C)O2)C(c2ccc(Cl)cc2)O1 (configuration not stated)	/	2	1	/	/	/	/
O=C(c1cncc(Br)c1)N1CCN(c2ccc(N3CCOCC3)nn2)CC1	18	-5	-3	-2	0	/	/
